From PubChem BioAssay AID1533 (PCMD, 2009)
The campaign covered roughly 160,000 compounds. About 45 (0.03%) were called active. The sample holds actives, similar compounds and a random draw of the others, so the mix is not that of the screen. Cut-off read from the data, not from the text of the source: active = inhibition mostly above about 34% (no sharp cut-off); inconclusive = no clear call, values can overlap the other calls; inactive = mostly below about 22%.

Biological target: dTDP-4-dehydrorhamnose reductase (Mycobacterium tuberculosis (strain ATCC 25618 / H37Rv)) + dTDP-4-dehydrorhamnose 3,5-epimerase (Mycobacterium tuberculosis (strain ATCC 25618 / H37Rv)) (UniProt P9WH09+P9WH11)
Assay: M. tuberculosis RmlC/RmlD coupled enzyme inhibitors, primary screen, biochemical, compound mixtures, 384-well, from 1536-well plates (AID 1533)
Conditions: RmlC+RmlD coupled enzyme assay, percent inhibition, primary screen in compound mixtures, stronger effect = higher value
[1] = measured here: mean retest inhibition, at 5.5 µM

dTDP-4-dehydrorhamnose reductase (Mycobacterium tuberculosis (strain ATCC 25618 / H37Rv)) + dTDP-4-dehydrorhamnose 3,5-epimerase (Mycobacterium tuberculosis (strain ATCC 25618 / H37Rv)), sequence (P9WH09 whole entry, looked up): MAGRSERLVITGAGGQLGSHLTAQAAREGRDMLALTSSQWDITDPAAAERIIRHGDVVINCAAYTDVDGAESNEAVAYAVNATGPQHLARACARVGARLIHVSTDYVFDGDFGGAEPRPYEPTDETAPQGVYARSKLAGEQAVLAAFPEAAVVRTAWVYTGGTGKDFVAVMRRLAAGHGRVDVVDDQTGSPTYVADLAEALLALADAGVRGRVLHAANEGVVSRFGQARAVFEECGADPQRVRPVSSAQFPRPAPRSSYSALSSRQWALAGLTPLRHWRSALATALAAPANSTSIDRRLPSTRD
dTDP-4-dehydrorhamnose reductase (Mycobacterium tuberculosis (strain ATCC 25618 / H37Rv)) + dTDP-4-dehydrorhamnose 3,5-epimerase (Mycobacterium tuberculosis (strain ATCC 25618 / H37Rv)), sequence (P9WH11 whole entry, looked up): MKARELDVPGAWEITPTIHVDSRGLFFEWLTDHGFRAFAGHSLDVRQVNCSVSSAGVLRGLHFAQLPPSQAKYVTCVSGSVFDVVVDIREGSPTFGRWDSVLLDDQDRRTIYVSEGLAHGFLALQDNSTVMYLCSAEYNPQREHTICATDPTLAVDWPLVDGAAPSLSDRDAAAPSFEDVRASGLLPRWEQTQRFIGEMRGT

Compound	inhibition (at 3.6 µM)	inhibition [1]
CN(c1ccc(OCC(=O)NC2=NCCS2)cc1)S(=O)(=O)c1ccc(F)cc1	9.17% (inactive)	–
O=C1COc2ccc(C(=O)COC(=O)C3CC(O)CN3S(=O)(=O)c3ccc(Cl)cc3)cc2N1 (centres undefined)	-2.3% (inactive)	–
Clc1ccc2nc(-c3ccccc3)nc(C(Cl)Cl)c2c1	0.32% (inactive)	–
CCC(C)(C)NC(=O)C(c1ccc(O)cc1)N(C(=O)Cn1nnc2ccccc21)c1ccc(NC(C)=O)cc1 (centres undefined)	4.36% (inactive)	–
O=C(c1ccc(=O)oc1)N1CCC(C(O)(c2ccccc2)c2ccccc2)CC1	7.4% (inactive)	–
CCN1CCc2nc(NC(=O)c3cc(F)c(F)cc3Cl)sc2C1	-6.97% (inactive)	–
Cc1nc2ccccn2c1C(=O)NN=C1CCN(C)CC1	-1.88% (inactive)	–
Cc1cccn2c(CNCC(C)Oc3cccnc3)c(C(=O)N3CCOCC3)nc12 (centres undefined)	7.78% (inactive)	–
CCC(O)C1CCN(Cc2cn(-c3ccc(OC)cc3)nc2-c2cccc(F)c2)CC1 (centres undefined)	-7.8% (inactive)	–
CCc1cccc(CC)c1NC(=S)Nc1ccc2cn[nH]c2c1	-7.83% (inactive)	–
CN1CCN(C2=NCCO2)CC1	-5.76% (inactive)	–
O=C1C2C3C=CC(C3)C2C(=O)N1c1ccc(S(=O)(=O)Nc2nccs2)cc1 (centres undefined)	-2.55% (inactive)	–
CCN(CC)S(=O)(=O)c1ccc(NC(=O)c2cccnc2Cl)c(NC(=O)c2cccnc2Cl)c1	9.89% (inactive)	–
CCCCc1nnc(NC(=O)CSc2nc(N)cc(=O)[nH]2)s1	-1.44% (inactive)	–
O=C1[C@@H]2C(c3cccnc3)=NO[C@@H]2C(=O)N1c1ccc(Cl)cc1Cl	13.9% (inactive)	–
CC(C)c1c(O)nc(SCCOc2ccc(Cl)cc2)[nH]c1=O	7.19% (inactive)	–
CC1C(=O)NC(=O)C1c1ccccc1 (centres undefined)	11.3% (inactive)	–
CN(CCC1CCOCC1)Cc1cn[nH]c1-c1ccc(-c2ccccc2)cc1	9.21% (inactive)	–
CCC(C)NC(=O)C1c2ccccc2Oc2ccccc21 (centres undefined)	10.6% (inactive)	–
COc1ccc(NS(=O)(=O)c2ccc(N3CCOCC3)c(NC(=O)c3ccccc3Br)c2)cc1	-4.87% (inactive)	–
CCOc1ccc(NC(=S)N2CCCCCC2)cc1	-16.4% (inactive)	–
Cc1ccc(NNC(=O)C2CCC2)cc1C	-0.66% (inactive)	–
CCN(CC)CCn1cnc2c1c(=O)n(CCOC(=O)c1cc(OC)c(OC)c(OC)c1)c(=O)n2C	3.47% (inactive)	–
CCn1c(SCC(=O)Nc2sc(C)c(C)c2C#N)nnc1C1CC1	-13.3% (inactive)	–
CC(C)OCCCNC(=O)c1ccc(C2SCC(=O)N2Cc2ccco2)cc1 (centres undefined)	1.23% (inactive)	–
O=C(CCCl)Nc1ccc(S(=O)(=O)NCc2ccco2)cc1	4.49% (inactive)	–

Compound	inhibition (at 3.6 µM)	inhibition [1]
O=C(O)CCCCCCCCCC[n+]1ccccc1	9.14% (inactive)	–
CCOc1ccc2nc(NCCNC(=O)C(C)(C)C)c(C)cc2c1	-1% (inactive)	–
COCCSc1nnc(NC(=O)c2cc(OC)c(OC)cc2[N+](=O)[O-])s1	15.5% (inactive)	–
CCC1=NN2C(=N)/C(=C/c3cc(C)n(-c4ccccc4)c3C)C(=O)N=C2S1	-9.8% (inactive)	–
O=S(=O)(NCc1ccco1)c1cnc(Cl)c(Cl)c1	11.4% (inactive)	–
Cc1ccc(/C=C/C(=O)O)cc1S(=O)(=O)N1CCC(Cc2ccccc2)CC1	-14% (inactive)	–
COc1ccc(NC(=O)C2CCC(CNc3c(N4CCCCC4)c(=O)c3=O)CC2)c(OC)c1 (centres undefined)	1.5% (inactive)	–
O=C(CCS(=O)(=O)c1ccccc1Cl)Nc1ccc(S(=O)(=O)Nc2ncccn2)cc1	10% (inactive)	–
Cc1ccc(OCC(=O)Nc2nnc(-c3ccco3)s2)cc1	-5.61% (inactive)	–
CN(C)C(=O)c1nc2ccc(Cl)cn2c1CNCc1cccc(OC(F)(F)F)c1	10.5% (inactive)	–
CC1=NN(c2ccccc2)C(=O)C1C(=O)c1ccc([N+](=O)[O-])cc1 (centres undefined)	4.71% (inactive)	–
COc1ccc([N+](=O)[O-])cc1N(CC(O)CN(CC(C)C)CC(C)C)S(=O)(=O)c1ccc(C)cc1 (centres undefined)	2.56% (inactive)	–
O=C(COC(=O)c1ccc(Cl)nc1)NCc1cccs1	-9.13% (inactive)	–
CCOC(=O)C1(Cc2cccc(OC)c2)CCN(C(C)CC(C)(C)O)CC1 (centres undefined)	7.5% (inactive)	–
N#CC1=C(N)Oc2c(ccc3cccnc23)C1c1ccncc1 (centres undefined)	4.04% (inactive)	–
O=C(Nc1ccc(-c2ccc3nncn3n2)cc1)C1CCCCC1	-6.47% (inactive)	–
Cn1cc(S(=O)(=O)NC(c2ccccc2)c2ccccc2)c(=O)n(C)c1=O	-1% (inactive)	–
COc1ccc(C2=NN(C(=O)CCC(=O)O)C(c3cccs3)C2)cc1OC (centres undefined)	-7.36% (inactive)	–
CCOc1ccc(CCN2C(=O)c3cccnc3C2=O)cc1OCC	3.14% (inactive)	–
COc1ccc(CCN2C(=O)N(c3ccc(OC)cc3)C(=O)C2CC(=O)Nc2ccc(OC)cc2)cc1 (centres undefined)	-9.07% (inactive)	–
COc1ccc(CCNC(=O)C(=O)Nc2ccc3nc4n(c(=O)c3c2)CCCCC4)cc1OC	-7.43% (inactive)	–
CN1CCN(c2ncc3c(n2)CC(c2ccccc2F)CC3=O)CC1 (centres undefined)	2.14% (inactive)	–
CC1Cc2ccccc2N1C1=CC(=O)CC(C)(C)C1 (centres undefined)	10.6% (inactive)	–
O=C(Nc1cccnc1)c1cc([N+](=O)[O-])ccc1Cl	-16% (inactive)	–
COC(=O)c1sc(SC)c(S(=O)(=O)C(C)C)c1N/N=C(\C#N)S(=O)(=O)c1ccccn1	26.5% (inactive)	–
CCCNc1c(N)c(=O)c1=O	-3% (inactive)	–

Compound	inhibition (at 3.6 µM)	inhibition [1]
COc1ccc2[nH]c(C(=O)Nc3ccccc3Cl)cc2c1	-0.28% (inactive)	–
O=[N+]([O-])C(=c1ccc2c(c1)N1C3=C(CCCC3)CC3CCCCC31N=2)[N+](=O)[O-] (centres undefined)	-9.85% (inactive)	–
O=c1[nH]c(CSc2ccccc2)nc2c1oc1ccccc12	2.42% (inactive)	–
Oc1oc(-c2ccccc2Br)nc1/C=N/c1ccccn1	2.05% (inactive)	–
CCN(CC)c1ccc(NC(=O)C2CCC(CNc3c(N4CCCC4)c(=O)c3=O)CC2)c(C)c1 (centres undefined)	6.36% (inactive)	–
O=[N+]([O-])/C(N=Nc1ccccc1)=N\Nc1ccccc1	-9.57% (inactive)	–
N#C/C(=C(\O)C(F)(F)F)c1nnc2n1CCCCC2	31.1% (inactive)	-1.52%
CC(C)N(C(=O)CSc1nc(COc2ccccc2)nc2ccccc12)C(C)C	-5.31% (inactive)	–
Cc1cc(Nc2ccc(N3CCOCC3)cc2)c2cccc(C)c2n1	35.8% (inactive)	-6.33%
C=CCSc1nnc(NC(=O)c2ccc(NC(C)=O)cc2)s1	2.48% (inactive)	–
C/C(=C\c1ccco1)CN1CCC(N2CCC(C(=O)N3CCOCC3)CC2)CC1	3.12% (inactive)	–
CCc1ccc(-n2c(SCc3cc(=O)n4cc(Br)ccc4n3)nc3[nH]ncc3c2=O)cc1	-10.8% (inactive)	–
Cc1ccc(/C=N/NC(=O)CSc2ccccn2)o1	70% (inactive)	-5.62%
CN(C)CCOc1cccc(Br)c1	11.8% (inactive)	–
O=C(COC(=O)/C=C/c1ccc2c(c1)OCO2)NC1CCS(=O)(=O)C1 (centres undefined)	-0.46% (inactive)	–
Cc1nc2ccc(NC(=S)N3CCC(C)CC3)cc2nc1C	12.1% (inactive)	–
Cc1ccc(S(=O)(=O)N(C)CC(=O)OCC(=O)Nc2ccccc2)cc1	13.5% (inactive)	–
COC(=O)c1ccccc1N=Nc1c(C)[nH][nH]c1=O	-10.6% (inactive)	–
O=[N+]([O-])/C=C1\CCCCCN1	-6.23% (inactive)	–
CCn1c(CSCc2c(Cl)cccc2Cl)n[nH]c1=S	-0.03% (inactive)	–
COc1cccc(CNn2cn[nH]c2=S)c1OCc1ccccc1	-3.37% (inactive)	–
Cc1nc2nc(SCC(=O)c3ccccc3)[nH]c2cc1Br	4.73% (inactive)	–
CCOC(=O)CNC(=O)CSc1ccc2nnc(-c3cccnc3)n2n1	-13.1% (inactive)	–
COc1c(N2CCN(C(=S)Nc3ccccc3F)C(C)C2)c(F)cc2c(=O)c(C(=O)O)cn(C3CC3)c12 (centres undefined)	9.08% (inactive)	–
